# Bioassay records from PubChem BioAssay.
# Only some compounds are listed: those with a hit (about 2.3% of all), similar ones and a draw of the others.
# TRPM1 prom inh – inhibitors of MITF-driven TRPM1 promoter in melanoma cells | inhibition, % at 12.5 µM | actives 0.83% (n = 330,000) | SK-MEL-5 TRPM1 promoter luciferase, 24 h;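 active means mean inhibition across replicates of 60% or more, whatever share of single replicates reaches that level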
# 697 NFkB inh – lowers PMA/ionomycin-induced NF-kB signal in 697 B cells; 697 B-cell NF-kB luciferase reporter, 16 h; inhibition, % at 4 µM; actives 0.33% (n = 330,000); in the data active means inhibition above about 35%
# Jurkat NFkB inh – inhibitors of the PMA/ionomycin-induced NF-kB reporter in Jurkat cells. inhibition, % at 4 µM. actives 0.53% (n = 330,000). AID 435003. PMA/ionomycin-induced NF-kB luciferase reporter, luminescence; in the data active means inhibition above about 50%
# Gli-Sufu antag – blocks Gli-Sufu signaling in a luciferase reporter; Sufu-KO-LIGHT fibroblasts, Gli luciferase reporter luminescence; inhibition, % at 5 µM; actives 0.74% (n = 340,000);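 active means inhibition above about 55%, limit read from the data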;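 further: 0% = DMSO-treated cells and 100% = wells with medium but no cells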
# EBV LMP1 NFkB – reduces LMP1-driven NF-kappaB luciferase signal; actives 0.69% (n = 350,000); LMP1-induced NF-kappaB luciferase reporter cells, luminescence; inhibition, % at 12.5 µM; in the data active means inhibition above about 41%;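 further: 0% = neutral control wells and 100% = reference inhibitor control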
# Shn3 3UTR inh – reduces Shn3 3'UTR luciferase signal in osteoblasts; Clone20 osteoblast Shn3 3'UTR firefly luciferase, 24 h; inhibition, % at 12.5 µM; actives 0.52% (n = 360,000);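 active means mean inhibition of at least 75% with every replicate also reaching 75%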;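 further: 0% = median of neutral control wells and 100% = pilot-screen positive control compound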
# The depositor's hits bear a star; ? = inconclusive; / = no result shown.
SMILES,TRPM1 prom inh,697 NFkB inh,Jurkat NFkB inh,Gli-Sufu antag,EBV LMP1 NFkB,Shn3 3UTR inh
CCc1ccc(/C=C/C(=O)C2C(=O)c3ccccc3C2=O)cc1,-10,-33,17,-59,51*,-31
Cc1ccc(CS(=O)Cc2ccc(C(=O)NC3CCCC(C)C3C)o2)cc1 (configuration not stated),4,3,0,0,-4,7
COc1cc(NC(=O)C2CC2C)c(C(=O)O)cc1OC (configuration not stated),6,23,12,-2,-5,-4
O=C(Nc1ccc(S(=O)(=O)N2CCOCC2)cc1)c1ccc([N+](=O)[O-])s1,84*,20,47,23,-10,15
CCN(C(=O)c1cc(OC)c(OC)c(OC)c1)C1CCCCC1,/,/,/,/,48*,17
CC(=O)c1ccc(NC(=O)CSc2nc(N3CCOCC3)nc(N3CCOCC3)n2)cc1,-12,-37,-46,-15,-10,-63
O=C1Nc2cc(C(=O)NCCN3CCCCCC3)ccc2S/C1=C\c1ccccc1,96*,-8,0,3,0,16
CCOCCCNC(=O)/C(C#N)=C/c1ccc(Cl)c([N+](=O)[O-])c1,89*,-3,3,-2,58*,0
CCOc1ccc2nc(N(CCCN(C)C)C(=O)c3ccc(S(=O)(=O)N4CCCC4)cc3)sc2c1,-9,10,-8,35,11,-14
CC[n+]1c(/C=C/c2ccc(N(C)C)cc2)ccc2ccccc21,90*,/,/,88*,52*,?
N#Cc1cc(-c2ccccc2)oc1/N=C/c1ccccc1O,-14,-23,-3,0,2,-28
COc1ccc(NC(=O)c2cnc3sccn3c2=O)cc1,-18,-67,-70,-67,-41,-40
CN(C)CCCNC(=O)/C(=C\c1ccc(-c2ccc(Br)cc2)o1)NC(=O)c1ccccc1,96*,-6,7,10,-2,-3
Cc1nn(-c2ccccc2)c(C)c1CN,5,16,0,-3,-2,-13
CCCCN(CC)Cc1ccc(CNC(=O)Nc2ccc(Cl)cc2)o1,-11,17,-10,1,11,39
Cc1cc(NC(=O)c2ccccc2F)n(-c2nc3ccccc3[nH]2)n1,-19,6,9,-4,-1,5
Cc1ccc(C(=O)N/C(=C/c2ccc(Cl)cc2)C(=O)N2CCOCC2)cc1,3,2,-12,-10,-9,2
Cc1ccccc1CS(=O)(=O)c1nnc([C@H](Cc2ccccc2)NC(=O)OC(C)(C)C)o1,83*,-18,15,-1,7,95*
O=c1c(Cl)c(Cl)cnn1-c1ccccc1,88*,/,/,5,0,2
COC(=O)/C(C#N)=C/c1c(Oc2cc(C)cc(C)c2)nc2c(C)cccn2c1=O,13,-3,10,2,-5,-117
CN(CCC#N)C(=S)Nc1ccc(F)cc1,6,8,-1,12,57*,6
Cc1ccc(NC2=C/C(=N/S(=O)(=O)c3cccs3)c3ccccc3C2=O)cc1,105*,-97,-24,60*,80*,97*
CCC1Sc2ccc(S(=O)(=O)CCC(=O)N3CCc4ccccc43)cc2NC1=O (configuration not stated),10,-9,-14,-35,-9,-14
O=c1cc2n(c(=O)[nH]1)CCC1=C2CCCC1,7,1,10,0,-5,-5
CCN1CCN(CC(=O)N2N=C(c3cccs3)CC2c2ccc(OC)c(OC)c2)C(=O)C1=O (configuration not stated),8,-28,-11,-5,0,-6
SMILES,TRPM1 prom inh,697 NFkB inh,Jurkat NFkB inh,Gli-Sufu antag,EBV LMP1 NFkB,Shn3 3UTR inh
COc1ccc(/C=N/NC(=O)CCC(=O)Nc2ccccc2)cc1OC,2,16,-4,-2,-4,3
O=C(Nc1ccccc1N1CCOCC1)c1ccc([N+](=O)[O-])s1,81*,9,14,-2,-2,12
CN=c1sc2c(n1C)C(=O)c1ccccc1C2=O,93*,/,/,17,4,3
CCOC(=O)c1c(C)oc2cc(Cl)c(O)c(CN(C)C)c12,-30,4,-69,3,1,-53
CCOC(=O)/C(=C/c1c2ccccc2cc2ccccc12)NC(=O)c1ccccc1,1,-1,15,-2,-7,17
COc1ccc(NC(=O)c2cc3ccccc3o2)cc1,-54,-71,-110,11,-48,-168
N#CC(c1ccc(Cl)cc1)c1ccc2c(C(F)(F)F)cc(C(F)(F)F)nc2n1 (configuration not stated),79*,-8,5,92*,52*,89*
Cc1cccc(N(Cc2cc(=O)[nH]c3ccccc23)C(=O)CCl)c1,76*,-55,7,9,17,-3
CCOC(=O)/C(=C\c1ccc(OC(F)F)cc1)C1=Nn2c(nnc2-c2ccc(Cl)cc2)SC1,99*,/,/,56*,-10,95*
COc1ccc(C(=O)C2CCCN(C(=O)CCc3scnc3C)C2)c(C)c1 (configuration not stated),5,-15,2,5,12,23
COc1cc(NC(=O)c2ccc([N+](=O)[O-])o2)ccc1NC(=O)c1cccs1,87*,27,25,0,-73,71
C=C1CC(Cn2cc(Br)c(=O)[nH]c2=O)(c2ccc(-c3ccccc3)cc2)OC1=O (configuration not stated),109*,/,/,16,17,95*
O=C(CN(c1ccc(Cl)cc1)S(=O)(=O)c1ccc(Cl)c([N+](=O)[O-])c1)NCCc1ccccc1,51,29,-10,12,9,36
CCC(=O)NC(c1ccccc1OC)c1ccc2cccnc2c1O (configuration not stated),66*,-17,30,49,65*,89*
O=C(O)c1cc(N/N=C/c2ccc3c(c2)OCCO3)ccc1Cl,82*,/,/,-85,45*,16
O=C1C(Cl)=C(Nc2ccc3cn[nH]c3c2)C(=O)c2ccccc21,106*,/,/,-21,12,96*
COc1cccc(-c2cc3nc(-c4ccccc4)cc(N4CCN(C(=O)c5ccoc5)CC4)n3n2)c1,/,/,/,/,8,60
CC(C)CCN(C(=O)Cc1ccc(Cl)c(Cl)c1)c1c(N)n(Cc2ccccc2)c(=O)[nH]c1=O,81*,24,5,3,3,23
Cc1c(NC(=O)c2ccc([N+](=O)[O-])o2)cccc1-c1nc2ncccc2o1,78*,9,1,-8,0,42
COc1cc(NC(=O)Cn2ncc(Cl)c(Cl)c2=O)c(C)cc1[N+](=O)[O-],103*,/,/,10,81*,97*
CCn1c(/C=N/Nc2ccc(C(=O)O)cc2)nc2ccccc21,-17,-13,3,30,-3,18
CCN1CCN(Cc2ccc(NC(=O)c3ccc(C)c(/C=C/c4cnc(Nc5cc(N6CCNCC6)nc(C)n5)cn4)c3)cc2C(F)(F)F)CC1,98*,12,-72,31,69*,96*
CCCCCCCn1c2c(c(=N)c3c1CCC3)CCCC2,68*,/,/,90*,41*,44
